Here are results for 9 compounds from PubChem BioAssay AID1508601 (ICCB-Longwood Screening Facility, Harvard Medical School, 2020).

The structures appear in SMILES notation. Values joined by “and” are separate entries in the source; they are usually repeats but may differ in a detail not shown here. Identical values can stand only once. The campaign covered roughly 5,700 compounds. About 85 (1%) were called active. No stated cut-off is given here; in the data, active means p53-positive nuclei above about 36% (passing the limit was not always enough); inactive means the rest. The sample as a whole holds a higher share of actives than the screen did. More than one record can exist for a structure, and the calls need not agree.

Assay [1] can be described thus: p53 stabilisation in HPV-positive human cells, imaging, p53-positive nuclei imaging, 24 h, 48 h (AID 1508601). The following applies: 24/48 h.
The target of assay [2] is Cellular tumor antigen p53 (Homo sapiens) (UniProt P04637). The assay is described as above. The following applies: 24/48 h, stronger effect = higher value.
Cellular tumor antigen p53 (Homo sapiens), sequence (P04637 whole entry, looked up): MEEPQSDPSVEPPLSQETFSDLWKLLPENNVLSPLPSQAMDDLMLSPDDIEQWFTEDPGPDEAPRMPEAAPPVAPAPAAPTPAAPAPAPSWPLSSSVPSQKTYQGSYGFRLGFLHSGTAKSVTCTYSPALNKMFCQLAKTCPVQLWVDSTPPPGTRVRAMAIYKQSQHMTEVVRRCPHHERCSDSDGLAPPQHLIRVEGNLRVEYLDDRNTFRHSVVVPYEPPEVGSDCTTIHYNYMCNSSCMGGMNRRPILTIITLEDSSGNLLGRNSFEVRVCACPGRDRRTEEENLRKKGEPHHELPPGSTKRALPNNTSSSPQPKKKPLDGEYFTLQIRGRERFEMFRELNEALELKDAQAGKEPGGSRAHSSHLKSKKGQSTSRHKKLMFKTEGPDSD
The mark [3] stands for this setting: measured here: cell number at 24 h, Library stock concentration: 10 mM.
[4] abbreviates: measured here: cell number at 48 h, Library stock concentration: 10 mM.
Where [5] appears, read: Library stock concentration: 10 mM.
The mark [6] stands for this setting: measured here: p53 positive nuclei at 24 h, Library stock concentration: 10 mM.
[7] abbreviates: measured here: cell number at 24 h, concentration not given here.
Where [8] appears, read: measured here: cell number at 48 h, concentration not given here.
Setting [9] is: measured here: p53 positive nuclei at 24 h, concentration not given here.

For the compound `Cc1sc2c(c1C)C(c1ccc(Cl)cc1)=NC(CC(=O)OC(C)(C)C)c1nnc(C)n1-2` (stereo not drawn), the nuclei count, normalised was 101% and 128% and 116% in assay [1] (measured here: cell number at 24 h, Library stock concentration: 80 uM); 109% and 128% and 117% in assay [1] (measured here: cell number at 24 h, Library stock concentration: 400 uM); 107% and 132% and 120% in assay [1] (measured here: cell number at 24 h, Library stock concentration: 2 mM); 128% in assay [1] (measured here: cell number at 24 h, Library stock concentration: 3.33 mM); 99.7% and 123% and 119% in assay [1] (setting [3]); 95.3% and 134% and 114% in assay [1] (measured here: cell number at 48 h, Library stock concentration: 80 uM). For the same compound, the nuclei count, normalised in assay [1] (measured here: cell number at 48 h, Library stock concentration: 400 uM) was 97.6% and 128% and 112%; in assay [1] (measured here: cell number at 48 h, Library stock concentration: 2 mM), 109% and 132% and 118%; in assay [1] (measured here: cell number at 48 h, Library stock concentration: 3.33 mM), 124%; in assay [1] (setting [4]), 99.9% and 124% and 117%. Further, the p53-positive nuclei, normalised in assay [2] (Library stock concentration: 80 uM) was 0.233% (inactive) and -0.29% (inactive) and -0.79% (inactive); in assay [2] (Library stock concentration: 400 uM) it was -0.238% (inactive) and -0.0882% (inactive) and -0.721% (inactive); in assay [2] (Library stock concentration: 2 mM), 3.93% (inactive) and 0.629% (inactive) and -0.825% (inactive); in assay [2] (Library stock concentration: 3.33 mM), 7.2% (inactive); in assay [2] (setting [5]), 26.8% (active) and 8.08% (inactive) and -0.599% (inactive); in assay [2] (measured here: p53 positive nuclei at 24 h, Library stock concentration: 80 uM), 0.0692% and 0.858% and -0.21%. Moreover, the p53-positive nuclei, normalised in assay [2] (measured here: p53 positive nuclei at 24 h, Library stock concentration: 400 uM) is 0.159% and 1.07% and -0.0728%; in assay [2] (measured here: p53 positive nuclei at 24 h, Library stock concentration: 2 mM) it was 12.9% and 4.45% and -0.21%; in assay [2] (measured here: p53 positive nuclei at 24 h, Library stock concentration: 3.33 mM), 15.6%; in assay [2] (setting [6]), 54.1% and 21.9% and 0.0629%.
With `CCCCC/C=C\C/C=C\C/C=C\C/C=C\CCCC(=O)N[C@@H](CO)C(=O)O`, the figures for the nuclei count, normalised in assay [1] (setting [7]) and in assay [1] (setting [8]) were 108% and 107%, respectively. Also, the values for the p53-positive nuclei, normalised in assay [2] (concentration not given here) and in assay [2] (setting [9]) were 0.0364% (inactive) and -0.0848%, respectively.
As for `C=C(C)[C@@H]1CCC(C)=C[C@H]1c1c(OC)cc(CCCCC)cc1OC`, the nuclei count, normalised in assay [1] (setting [7]) came to 107%; in assay [1] (setting [8]) it was 109%. Further, the figures for the p53-positive nuclei, normalised in assay [2] (concentration not given here) and in assay [2] (setting [9]) were 0.00281% (inactive) and -0.021%, respectively.
The like results for `CCCCC/C=C\C/C=C\C/C=C\C/C=C\CCCC(=O)NC1CC1` were, in that order, 110%, 110%, -0.0789% (inactive) and -0.0843%.
With `CC1OC(O[C@H]2CC[C@@]3(C)[C@@H](CC[C@@H]4[C@H]3CC[C@]3(C)[C@@H](C5=CC(=O)OC5)CC[C@]43O)C2)CC(O)C1O` (stereo partly drawn), the nuclei count, normalised stood at 65.6% in assay [1] (measured here: cell number at 24 h, Library stock concentration: 500 nM); 57.4% in assay [1] (measured here: cell number at 24 h, Library stock concentration: 1.5 uM); 53% in assay [1] (measured here: cell number at 24 h, Library stock concentration: 4.6 uM); 48.6% in assay [1] (measured here: cell number at 24 h, Library stock concentration: 13.7 uM); 45.4% in assay [1] (measured here: cell number at 24 h, Library stock concentration: 41 uM); 41.8% in assay [1] (measured here: cell number at 24 h, Library stock concentration: 123 uM). For the same compound, the nuclei count, normalised came to 40.1% in assay [1] (measured here: cell number at 24 h, Library stock concentration: 370 uM); 41.7% in assay [1] (measured here: cell number at 24 h, Library stock concentration: 1.111 mM); 42.7% in assay [1] (measured here: cell number at 24 h, Library stock concentration: 3.333 mM); 42.7% in assay [1] (setting [3]); 46.8% in assay [1] (measured here: cell number at 48 h, Library stock concentration: 500 nM); 37.2% in assay [1] (measured here: cell number at 48 h, Library stock concentration: 1.5 uM). For the same compound, the nuclei count, normalised stood at 33.8% in assay [1] (measured here: cell number at 48 h, Library stock concentration: 4.6 uM); 32.8% in assay [1] (measured here: cell number at 48 h, Library stock concentration: 13.7 uM); 29.8% in assay [1] (measured here: cell number at 48 h, Library stock concentration: 41 uM); 30.1% in assay [1] (measured here: cell number at 48 h, Library stock concentration: 123 uM); 27.4% in assay [1] (measured here: cell number at 48 h, Library stock concentration: 370 uM); 28.3% in assay [1] (measured here: cell number at 48 h, Library stock concentration: 1.111 mM). Also, the nuclei count, normalised in assay [1] (measured here: cell number at 48 h, Library stock concentration: 3.333 mM) stood at 30.1%; in assay [1] (setting [4]), 29%. In addition, the p53-positive nuclei, normalised in assay [2] (Library stock concentration: 500 nM) was 1.14% (inactive); in assay [2] (Library stock concentration: 1.5 uM) it was 2.17% (inactive); in assay [2] (Library stock concentration: 4.6 uM), 5.96% (inactive); in assay [2] (Library stock concentration: 13.7 uM) it was 13.9% (inactive); in assay [2] (Library stock concentration: 41 uM) it was 17.9% (inactive); in assay [2] (Library stock concentration: 123 uM), 17.3% (inactive). Also, the p53-positive nuclei, normalised is 15.8% (inactive) in assay [2] (Library stock concentration: 370 uM); 18.6% (inactive) in assay [2] (Library stock concentration: 1.111 mM); 15.3% (inactive) in assay [2] (Library stock concentration: 3.333 mM); 14% (inactive) in assay [2] (setting [5]); 0.0832% in assay [2] (measured here: p53 positive nuclei at 24 h, Library stock concentration: 500 nM); 0.441% in assay [2] (measured here: p53 positive nuclei at 24 h, Library stock concentration: 1.5 uM). Moreover, the p53-positive nuclei, normalised is 2.38% in assay [2] (measured here: p53 positive nuclei at 24 h, Library stock concentration: 4.6 uM); 2.28% in assay [2] (measured here: p53 positive nuclei at 24 h, Library stock concentration: 13.7 uM); 1.13% in assay [2] (measured here: p53 positive nuclei at 24 h, Library stock concentration: 41 uM); 0.939% in assay [2] (measured here: p53 positive nuclei at 24 h, Library stock concentration: 123 uM); 1.03% in assay [2] (measured here: p53 positive nuclei at 24 h, Library stock concentration: 370 uM); 1.24% in assay [2] (measured here: p53 positive nuclei at 24 h, Library stock concentration: 1.111 mM). Further, the p53-positive nuclei, normalised in assay [2] (measured here: p53 positive nuclei at 24 h, Library stock concentration: 3.333 mM) was found to be 1.62%; in assay [2] (setting [6]), 0.952%.
As to `C[C@@H]1O[C@@H](O[C@H]2CC[C@]3(C=O)C4CC[C@]5(C)[C@@H](C6=CC(=O)OC6)CC[C@]5(O)C4CC[C@]3(O)C2)[C@H](O)[C@H](O)[C@H]1O` (stereo partly drawn), the nuclei count, normalised is 35.2% in assay [1] (setting [7]) and 23.7% in assay [1] (setting [8]). Moreover, the p53-positive nuclei, normalised in assay [2] (concentration not given here) was 28.5% (inactive); in assay [2] (setting [9]), 2.41%.
The corresponding values for `CO[C@H]1[C@H](O)[C@@H](O[C@H]2CC[C@]3(C=O)C4CC[C@]5(C)[C@@H](C6=CC(=O)OC6)CC[C@]5(O)C4CC[C@@H]3C2)O[C@@H](C)[C@@H]1O` (stereo partly drawn) are 35.5%, 25.2%, 50.3% (active) and 2.96%.
The like results for `O=c1c2cc(F)ccc2ncn1Cc1cn2ccccc2n1` were, in that order, 98.7%, 106%, -0.262% (inactive) and -0.23%.
The like results for `CCCCC/C=C\C/C=C\C/C=C\C/C=C\CCCC(=O)NC` were, in that order, 104%, 99.6%, 0.0321% (inactive) and -0.0963%.
